# CYP2C9 inhib: human CYP2C9 inhibition; P11712; CYP2C9 Supersomes, luciferin-H conversion, luminescence; inhibition, % at 5 µM; actives 20% (n = 96,000); AID 777;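 active = blocking of liver enzyme CYP2C9 beyond about 50% at 5 µM, limit read from the data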
# CYP2C9 act: CYP2C9 (human) activation; P11712; actives 1.4% (n = 96,000); recombinant CYP2C9, luciferin-H conversion, luminescence; stronger effect = higher value; factor 1 = untreated enzyme, 0 = blocked; AID 1024; activation factor at 5 µM;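 active = activation factor of 2 or more for CYP2C9 at a 5 µM dose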;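 note: 0 = sulfaphenazole-blocked wells and 1 = vehicle-only wells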
# sEH act: activators of human soluble epoxide hydrolase; activation, % at 2 µM; actives 0.04% (n = 91,000); AID 717; purified human sEH enzymatic activity, activator screen; P34913; in the data active = activation above about 37%
# CYP2C19 act: increases human CYP2C19 enzyme activity. recombinant CYP2C19, luciferin-H EGE luminescence; stronger effect = higher value; 0 = fully inhibited enzyme, 1 = untreated enzyme. P33261. activation factor at 5 µM. 96,000 tested, under 10 active;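 active = activation factor of at least 2 at 5 µM in the primary screen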;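 note: 0 = wells with 2.5 mM tranylcypromine and 1 = vehicle-only wells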
# Target sequence (P33261 whole entry, looked up): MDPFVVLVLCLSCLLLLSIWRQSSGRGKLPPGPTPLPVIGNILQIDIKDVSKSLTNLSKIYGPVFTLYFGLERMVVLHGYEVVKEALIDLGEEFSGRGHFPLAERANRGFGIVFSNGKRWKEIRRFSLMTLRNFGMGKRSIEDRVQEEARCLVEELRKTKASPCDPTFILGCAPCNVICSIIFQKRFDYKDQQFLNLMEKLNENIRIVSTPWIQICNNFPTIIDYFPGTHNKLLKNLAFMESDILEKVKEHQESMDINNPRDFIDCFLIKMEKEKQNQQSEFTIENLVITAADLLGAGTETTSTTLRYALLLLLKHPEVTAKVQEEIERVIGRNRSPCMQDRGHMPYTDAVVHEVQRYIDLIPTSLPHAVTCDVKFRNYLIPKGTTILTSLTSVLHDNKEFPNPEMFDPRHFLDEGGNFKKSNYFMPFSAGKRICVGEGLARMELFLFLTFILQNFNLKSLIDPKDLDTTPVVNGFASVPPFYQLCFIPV
# sEH inh: inhibitors of human soluble epoxide hydrolase | P34913 | recombinant human sEH enzymatic activity assay | inhibition, % at 2 µM | actives 0.34% (n = 91,000); in the data active = inhibition above about 80%
# CYP2C19 inh: inhibitors of human CYP2C19. CYP2C19 Supersomes, luciferin-H EGE luminescence, 30 min. inhibition, % at 5 µM. actives 21% (n = 96,000). AID 778;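 active = CYP2C19 inhibition above a set limit at 5 µM in the primary screen, cut at about 50% in these data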;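 note: plate controls were negative control wells for no effect and 2.5 mM tranylcypromine positive control for full effect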
# Numbers without * were called inactive; · = no result given. Shown are actives, neighbours in structure and some others; about 27% of the full set was active somewhere.
SMILES,CYP2C9 inhib,CYP2C9 act,sEH act,CYP2C19 act,sEH inh,CYP2C19 inh
COCCCNCC(=O)c1c(N)n(Cc2ccccc2)c(=O)n(C)c1=O,13,0.9,·,1,·,0
Cc1cccc2c(=O)oc(-c3ccc4c(c3)C(=O)N(CC3CCCO3)C4=O)nc12 (stereo unspecified),·,·,4,·,-4,·
Cc1c(Cl)cccc1Nc1nc(N)nc(CSc2ncccn2)n1,67*,0.3,-6,0.5,7,52*
Cc1c(C)[n+](=O)c(-c2ccco2)c(C)n1[O-],17,0.8,7,0.8,-8,17
Cc1ccccc1S(=O)(=O)Nc1nc2ccccc2nc1NCCO,100*,0,13,0.8,-16,19
O=C(Cc1coc2ccc3ccccc3c12)N1CCc2ccccc21,-57,1.6,-2,1,2,1
COc1ccccc1NC(=O)COc1ccc(/C=N/NC(=O)CSCc2ccc(Cl)cc2)cc1,66*,0.3,-21,0.4,26,63*
O=C(COC(=O)c1cccnc1Nc1cccc(C(F)(F)F)c1)NCCN1C(=O)CSC1=O,97*,0,2,0.4,1,63*
CCCOC(=O)c1ccc(NC(=O)c2cc(OC)c(OC)c(OC)c2Br)cc1,65*,0.3,-2,0.3,5,74*
CCOc1c2ccc(C(=O)NCCCCc3ccccc3)cc2nn1CC,31,0.7,1,0.7,1,29
CCNC(=O)CN(c1ccccc1)S(=O)(=O)c1ccc(Cl)cc1,33,0.7,7,0.3,-8,69*
Clc1ccc(Oc2cccc(/C=N/n3cnnc3)c2)cc1,66*,0.3,-3,0.1,3,91*
COc1ccc(NS(=O)(=O)c2cccc(-c3nnc4n3CCCCC4)c2)cc1,82*,0.2,3,0.6,-3,44
CC12CCC(C(=O)N3CCN(C(c4ccccc4)c4ccccc4)CC3)(OC1=O)C2(C)C (stereo unspecified),86*,0.1,-10,0.5,11,48
Fc1ccc2c(Cl)c(-c3nnc(-c4cccs4)o3)sc2c1,-15,1.2,·,1.1,·,-8
Cc1cc(C)c(C#N)c(SCC(=O)c2cc(C)n(CCc3ccccc3)c2C)n1,85*,0.2,5,0.2,-5,82*
COc1ccc(CCn2c(N)c(C#N)c3nc4ccccc4nc32)cc1OC,40,0.6,-3,0,1,98*
C=CCn1c(SCCOc2ccc(OC)cc2)nnc1C(C)NC(=O)Cc1ccc(OC)cc1 (stereo unspecified),68*,0.3,-3,0.2,3,77*
Cc1cc(NC(=O)CSc2cn(CCNC(=O)c3ccc(Cl)cc3)c3ccccc23)no1,46,0.5,·,0.7,·,34
COC(=O)c1c[nH]n2c(=O)cc(CCl)nc12,24,0.8,1,1.1,-4,-8
O=c1cc(N2CCOCC2)[nH]c(=O)n1-c1ccc(Br)cc1,-3,1,·,1,·,-3
CC(C)C(c1nnnn1Cc1cccs1)N1CCN(c2ccccc2)CC1 (stereo unspecified),5,0.9,18,1,-16,-2
COC(=O)NCC(c1cccnc1)N1CCN(c2ccccc2)CC1 (stereo unspecified),·,·,-12,·,10,·
COc1ccc(-n2nc(N)c3c(=O)oc(N(C)C)nc32)cc1,21,0.8,2,0.6,0,40
CC1Cc2ccccc2N1C(=O)COC(=O)Cn1nnc(-c2ccccc2)n1 (stereo unspecified),88*,0.1,9,0.4,-10,65*
SMILES,CYP2C9 inhib,CYP2C9 act,sEH act,CYP2C19 act,sEH inh,CYP2C19 inh
CC(NC(=O)Cc1cccs1)C(c1cccs1)N1CCN(c2ccccc2F)CC1 (stereo unspecified),54*,0.5,·,0.6,·,38
Cc1cc(C)nc(Nc2n[nH]c(-c3ccccc3Br)n2)n1,74*,0.3,4,0.8,-1,18
CC1=NN(c2nc(-c3ccc(Cl)cc3)cs2)C(=O)C1,60*,0.4,4,1.1,-3,-8
COc1cccc(S(=O)(=O)Nc2ccc3sc(C)nc3c2)c1,95*,0.1,4,0,-2,100*
O=C(NCCN1CCOCC1)c1ccncc1,15,0.9,3,0.2,-2,81*
NC(=O)C1CCN(c2nc(-c3ccccc3)nc3c2oc2ccccc23)CC1,14,0.9,-4,1,4,4
